# Data taken from PubChem BioAssay (Tox21).
# Records with an inconclusive call do not appear. A call without a number means that no potency is given here. A number with no mark means an inactive call. The source made the active and inactive calls. Calls come from the whole dose curve; as a rule, active = well fitted cell-killing curve with a large enough effect in the repeat runs; inconclusive = weak or mixed curves, or effect the other way; inactive = flat fitted curve, though single readings scatter.
# Experiments:
# [1] = cAMP Responsive Elements (CRE) small molecule antagonists, cell-based qHTS assay: qHTS cell viability counter screen (AID 2060913); note: nearly all actives have a fitted effect of over 40% in size
# In short: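 Cytotoxicity read in the same wells as the CRE-bla HEK293T antagonist assay: after 3 h compound with 0.25 uM NKH477 final and 2 h beta-lactamase substrate, CellTiter-Glo luminescence measured.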
# [2] = cAMP Responsive Elements (CRE) small molecule agonists, cell-based qHTS assay: qHTS cell viability counter screen (AID 2060914);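 note: viability read after 3 h of compound exposure; nearly all actives have a fitted effect of over 50% in size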
# In short: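 CRE-bla HEK293T cells in 10% dialyzed FBS medium were exposed to compounds for 3 h at 37C after 18 h plating. CellTiter-Glo was then added in the same wells, and luminescence was read after 30 min at room temperature.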
# Potency is the fitted concentration of half-maximal effect.
SMILES,Potency [1],Potency [2],"viability change, negative = cytotoxic [1]","activity change, negative = cytotoxicity [2]"
CC1=C(/C=C/C(C)=C\C=C\C(C)=C\C(=O)O)C(C)(C)CCC1,inactive,inactive,–,–
O=C(Oc1ccccc1)c1ccccc1C(=O)Oc1ccccc1,inactive,inactive,–,–
CN1CCC(Nc2ncc3ncnc(Nc4ccc(F)c(Cl)c4)c3n2)CC1,inactive,inactive,–,–
Cc1cc(C)c(N)c(Cl)c1,inactive,inactive,–,–
Cc1sccc1Br,inactive,inactive,–,–
COc1ccc(C(=O)Nc2ccccc2)cc1[N+](=O)[O-],inactive,inactive,–,–
Cc1nc2ccccn2c(=O)c1CCN1CCC(C(=O)c2ccc(F)cc2)CC1,inactive,inactive,–,–
CCCCCCCCCCCCO,inactive,inactive,–,–
Cc1ccc(N)c([N+](=O)[O-])c1,inactive,inactive,–,–
CC1(C)[C@H](C(=O)OCc2cccc(Oc3ccccc3)c2)[C@@H]1C=C(Cl)Cl,inactive,inactive,–,–
CC(C)[C@@H]1CC[C@@H](C)C[C@H]1O,inactive,inactive,–,–
CCCCC/C=C/CC(=O)OC,inactive,inactive,–,–
O=C(OCCOCCOC(=O)c1ccccc1)c1ccccc1,inactive,inactive,–,–
CCCCC(CC)C(=O)OCCOCCOCCOC(=O)C(CC)CCCC (stereo not drawn),inactive,inactive,–,–
CN1CCOCC1,inactive,inactive,–,–
Clc1cc(Cl)c(Cl)nc1Cl,inactive,inactive,–,–
Cc1ccc(C(N)=O)cc1N,inactive,inactive,–,–
O=C(O)c1nc(Cl)c(Cl)c(Cl)c1Cl,inactive,inactive,–,–
CCc1cccc(O)c1,inactive,inactive,–,–
COc1cc2nc(N3CCN(C(=O)c4ccco4)CC3)nc(N)c2cc1OC,–,–,3.29% [at 18.9 µM],4.06% [at 18.9 µM]
O=[N+]([O-])c1cccc(C(F)(F)F)c1,inactive,inactive,–,–
CCCCCCOC(=O)CCCCC,inactive,inactive,–,–

SMILES,Potency [1],Potency [2],"viability change, negative = cytotoxic [1]","activity change, negative = cytotoxicity [2]"
CCCCN1CCCC1C(=O)Nc1c(C)cc(C)cc1C (stereo not drawn),inactive,inactive,–,–
Cc1cccc(N(C)C(=S)Oc2ccc3c(c2)CCC3)c1,inactive,inactive,–,–
Cn1cnc([N+](=O)[O-])c1Sc1ncnc2nc[nH]c12,inactive,inactive,–,–
Cc1cn[nH]c1,inactive,inactive,–,–
CCOC(=O)CN1CCCC1=O,inactive,inactive,–,–
Nc1cc(Cl)c([N+](=O)[O-])cc1O,inactive,inactive,–,–
CC(C)(C)c1ccc(C(=O)O)cc1,inactive,inactive,–,–
O=[N+]([O-])c1ccc(CO)cc1,inactive,inactive,–,–
CC(C)C[C@@H](N)C(=O)O,–,–,3.57% [at 18.9 µM],-6.51% [at 18.9 µM]
Oc1cn2c(n1)Nc1ccc(Cl)c(Cl)c1C2,–,–,7.34% [at 18.9 µM],-5.61% [at 18.9 µM]
COC(=O)NN,inactive,inactive,–,–
N#CCCNCCC#N,inactive,inactive,–,–
CN(C)c1cc(NC(=O)CNC(C)(C)C)c(O)c2c1C[C@H]1C[C@H]3[C@H](N(C)C)C(=O)C(C(N)=O)=C(O)[C@@]3(O)C(=O)C1=C2O,inactive,inactive,–,–
C=C(C)C(=O)Nc1ccc(Cl)c(Cl)c1,inactive,inactive,–,–
CCCCNc1c(C(=O)OCC)c(C)nc2c1cnn2CC,inactive,inactive,–,–
CC[C@H](c1ccc(O)cc1)[C@@H](CC)c1ccc(O)cc1,inactive,inactive,–,–
CCCCOC(=O)C(C)O (stereo not drawn),inactive,inactive,–,–
CCC(C)(C)CC,inactive,inactive,–,–
COc1cc2c(c(OC)c1OC)-c1ccc(OC)c(=O)cc1[C@@H](NC(C)=O)CC2,inactive,inactive,–,–
CCCCCCCC(=O)OCC,inactive,inactive,–,–
CCCN(C1CCN(C(=O)C2CCNCC2)CC1)[C@@H]1CCc2ccc(OC)cc2C1,inactive,inactive,–,–
CCOC(=O)COC(=O)c1ccccc1C(=O)OCC,inactive,inactive,–,–

SMILES,Potency [1],Potency [2],"viability change, negative = cytotoxic [1]","activity change, negative = cytotoxicity [2]"
CN1CCN(c2cc3c(nn2)Oc2ccccc2N3C)CC1,–,–,4.41% [at 18.9 µM],1.04% [at 18.9 µM]
CC(=O)OCc1ccccc1,inactive,inactive,–,–
CCOC(=O)NNc1ccc(N(CC)CC(C)O)nn1 (stereo not drawn),inactive,inactive,–,–
COC(=O)C1=C(C)NC(C)=C(C(=O)O[C@@H]2CCCN(Cc3ccccc3)C2)[C@@H]1c1cccc([N+](=O)[O-])c1,inactive,inactive,–,–
CC(=O)NCCO,inactive,inactive,–,–
COCCc1ccc(OCC(O)CNC(C)C)cc1 (stereo not drawn),inactive,inactive,–,–
CCc1cc(C(C)(C)C)c(O)c(C(C)(C)C)c1,inactive,inactive,–,–
CCN(CCO)CCCC(C)Nc1ccnc2cc(Cl)ccc12 (stereo not drawn),–,–,24.8% [at 8.39 µM],-9.15% [at 8.39 µM]
CC(C)c1cccc(C(C)C)c1NC(=O)NS(=O)(=O)c1cc(C(C)(C)O)co1,inactive,inactive,–,–
CCCCCCCC[N+](CCCCCCCC)(CCCCCCCC)CCCCCCCC,19.3 µM (active),30.6 µM (active),–,–
F[B-](F)(F)F,inactive,inactive,–,–
CCCCCCCCCCCCCCCCCC(=O)OCCCCCCCCCCCCCC(C)C,inactive,inactive,–,–
O=C(O)CCN(C1(C(=O)NO)CCCC1)S(=O)(=O)c1ccc(Oc2ccc(F)cc2)cc1,inactive,inactive,–,–
CSCCC=O,inactive,inactive,–,–
CCCCCCCCCCCCOCC1CO1 (stereo not drawn),inactive,inactive,–,–
Cc1c(I)c(=O)n(-c2ccccc2)n1C,inactive,inactive,–,–
Cn1c(N)c(N=O)c(=O)n(C)c1=O,inactive,inactive,–,–
CC(=O)OC[C@H]1O[C@@H](OC(C)=O)[C@H](OC(C)=O)[C@@H]1OC(C)=O,inactive,inactive,–,–
Cc1cc(S(=O)(=O)O)ccc1N=Nc1c(O)ccc2ccccc12,inactive,inactive,–,–
CCCCS(=O)(=O)N[C@@H](Cc1ccc(OCCCCC2CCNCC2)cc1)C(=O)O,inactive,inactive,–,–
CC1=C(CC(=O)O)c2cc(F)ccc2/C1=C\c1ccc(S(C)(=O)=O)cc1,inactive,inactive,–,–
CC(Cc1cccc(C(F)(F)F)c1)NCCOC(=O)c1ccccc1 (stereo not drawn),inactive,inactive,–,–

SMILES,Potency [1],Potency [2],"viability change, negative = cytotoxic [1]","activity change, negative = cytotoxicity [2]"
O=S(=O)(O)c1cc(Cl)c(Cl)cc1Cl,inactive,inactive,–,–
NS(=O)(=O)c1ccc(N2CCCCS2(=O)=O)cc1,inactive,inactive,–,–
Cc1nc2ccccc2s1,inactive,inactive,–,–
CCC(CC)CO,inactive,inactive,–,–
Cc1ccc(-c2ccccc2C#N)cc1,inactive,inactive,–,–
[K+],inactive,inactive,–,–
Nc1ccc(F)cc1F,inactive,inactive,–,–
Cc1c(N(C)CS(=O)(=O)O)c(=O)n(-c2ccccc2)n1C,inactive,inactive,–,–
CCNS(=O)(=O)c1ccc(C)cc1,inactive,inactive,–,–
CCCC(=O)Nc1ccc(O)c(C(C)=O)c1,inactive,inactive,–,–
CN(CCCN1c2ccccc2CCc2ccccc21)CC(=O)c1ccc(Cl)cc1,inactive,inactive,–,–
CC1(C)[C@H]2CC[C@]1(C)C(=O)C2,inactive,inactive,–,–
O=C(O)CN(CCN(CC(=O)O)CC(=O)O)CCN(CC(=O)O)CC(=O)O,–,–,8.32% [at 18.9 µM],3.54% [at 18.9 µM]
CCCCCCC#CC(=O)OC,inactive,inactive,–,–
Cc1c(N=C=O)cccc1N=C=O,inactive,inactive,–,–
CNC(=O)C(c1ccccc1)c1ccccc1,inactive,inactive,–,–
CN(C)C(=O)Oc1ccc[n+](C)c1,inactive,inactive,–,–
C=CC(=O)OCCCC,inactive,inactive,–,–
Oc1cc(O)c2c(c1)O[C@H](c1ccc(O)c(O)c1)[C@H](O)C2,inactive,inactive,–,–
CCc1nnc(NS(=O)(=O)c2ccc(N)cc2)s1,inactive,inactive,–,–
CN(C)C(=O)C(CCN1CCC(O)(c2ccc(Cl)cc2)CC1)(c1ccccc1)c1ccccc1,inactive,inactive,–,–
O=S(=O)(O)c1ccc2c(N=Nc3ccc(S(=O)(=O)O)c4ccccc34)c(O)c(S(=O)(=O)O)cc2c1,–,–,7.11% [at 8.39 µM],0.372% [at 8.39 µM]

SMILES,Potency [1],Potency [2],"viability change, negative = cytotoxic [1]","activity change, negative = cytotoxicity [2]"
CC(C)(c1ccc(O)cc1)c1ccc(O)cc1,inactive,inactive,–,–
CC(=O)OC1CCCCC1,inactive,inactive,–,–
NCC1CCC(C(=O)Oc2ccc(CCC(=O)O)cc2)CC1 (stereo not drawn),inactive,inactive,–,–
ClCCCl,inactive,inactive,–,–
CN1C(=O)OC(C)(C)C1=O,inactive,inactive,–,–
C=CC(C)(O)CCCC(C)CCCC(C)CCCC(C)C (stereo not drawn),inactive,inactive,–,–
CC1OC(=O)C(C)OC1=O (stereo not drawn),inactive,inactive,–,–
Cc1cccn2c(=O)c(-c3nnn[nH]3)cnc12,–,–,-1.68% [at 18.9 µM],-13.9% [at 18.9 µM]
CNS(=O)(=O)Cc1ccc2[nH]cc(CCN(C)C)c2c1,inactive,inactive,–,–
CCN(CC)CCN,inactive,inactive,–,–
CN(C)Cc1cc(CN(C)C)c(O)c(CN(C)C)c1,inactive,inactive,–,–
C=C(C)C1CC=C(C)C(=O)C1 (stereo not drawn),inactive,inactive,–,–
CC(C)(C)CC(=O)OCC(=O)[C@@]1(O)CC[C@H]2[C@@H]3CCC4=CC(=O)C=C[C@]4(C)[C@H]3[C@@H](O)C[C@@]21C,inactive,inactive,–,–
CCCCCc1ccco1,inactive,inactive,–,–
Clc1ccc(C(Cn2ccnc2)OCc2ccsc2Cl)c(Cl)c1 (stereo not drawn),inactive,inactive,–,–
C=CC(C)(CCC=C(C)C)OC(=O)CC(C)C (stereo not drawn),inactive,inactive,–,–
NC(N)=NCCC[C@H](N)C(=O)O,–,–,-0.587% [at 8.39 µM],-0.412% [at 8.39 µM]
Nc1ccc(S(=O)(=O)O)c(N)c1,inactive,inactive,–,–
O=C(/C=C/c1ccc(O)c(O)c1)O[C@@H](C(=O)O)[C@@H](OC(=O)/C=C/c1ccc(O)c(O)c1)C(=O)O,inactive,inactive,–,–
CCCOC(C)=O,inactive,inactive,–,–
CCCCCCCC/C=C\CCCCCCCC(=O)N(C)CC(=O)O,inactive,inactive,–,–
